Screens as filed in PubChem BioAssay.
Hits are enriched below; roughly 5.7% of the tested compounds scored in any of these assays.
Gal4-VP16 FLuc: Gal4-VP16 reporter inhibition counter-screen. Drosophila S2 Gal4-VP16 UAS-luciferase, luminescence, 20 h. Potency, µM (titrated, usually from 53.6 µM), for inactives: at the highest dose activity, negative = inhibition, actives largely listed as inhibitors. 310,000 compounds, 3.5% hits. AID 2546;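 further: Gal4-VP16 expression switched on by copper sulfate through the metallothionein promoter; nearly all actives have a fitted effect of over 50% in size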
NPSR antag: blocks cAMP signaling of the human neuropeptide S receptor | CHO-NPSR cells, cAMP TR-FRET, antagonist mode | 220,000 compounds, 1% hits | Q6W5P4 | Potency, µM (top dose mostly 38.3 µM), for the others: top-dose activity change, negative = inhibition, hits mostly inhibitors; further: nearly all actives have a fitted effect of over 50% in size
RORgamma inh: ROR gamma (mouse) transcription inhibition | P51450 | Drosophila S2 Gal4-RORgamma UAS-luciferase reporter, 20 h | Potency, µM (doses to about 53.6 µM), for inactives: top-dose activity change, negative = inhibition, hits mostly inhibitors | 310,000 compounds, 5.4% hits; further: nearly all actives have a fitted effect of over 60% in size
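Drosophila Schneider cells stably carrying a metallothionein-driven Gal4 DBD–ROR gamma fusion and a UAS-Photinus luciferase reporter were exposed to compound for 1 hr, then induced with copper sulfate (700 uM final) for 20 hr at ambient temperature before luminescence reading.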
B2AR arrestin: beta2AR (human) beta-arrestin recruitment activity; beta-arrestin recruitment to beta2AR, cell-based reporter; Potency, µM (series often up to 46.1 µM), for inactives: top-dose activation, usual class: activators; 330,000 compounds, 0.02% hits;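 further: 0% = DMSO controls and full agonism = EC100 isoproterenol or metaproterenol; nearly all actives have a fitted effect of over 65% in size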
Target sequence (P07550 whole entry, looked up): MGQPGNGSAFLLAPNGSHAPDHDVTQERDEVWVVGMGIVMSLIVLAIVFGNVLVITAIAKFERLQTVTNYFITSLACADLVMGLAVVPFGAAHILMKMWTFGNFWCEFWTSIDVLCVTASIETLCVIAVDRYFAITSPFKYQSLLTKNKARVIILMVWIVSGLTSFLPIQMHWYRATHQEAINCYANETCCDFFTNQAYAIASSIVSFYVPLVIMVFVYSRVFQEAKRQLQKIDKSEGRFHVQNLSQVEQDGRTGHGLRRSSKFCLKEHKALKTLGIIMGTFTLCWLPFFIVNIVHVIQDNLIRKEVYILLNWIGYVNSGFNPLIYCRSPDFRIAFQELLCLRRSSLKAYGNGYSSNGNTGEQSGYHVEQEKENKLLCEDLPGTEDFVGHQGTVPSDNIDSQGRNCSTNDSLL
Numbers without * were called inactive; ? = inconclusive; nt = not tested or not shown; [ ] = remark or other dose. The call rests on the fitted dose curve; in most records, active means well fitted curve in the direction sought with a large enough effect; inconclusive means small, poorly fitted or top-dose-only effect, or another doubt; inactive means no such curve, though single readings can be large; an effect the other way counts as inactive or inconclusive. Unless noted, on the % scale 0 is the no-effect control and ±100 the full control effect; potency means the concentration at half of the fitted maximal effect.

SMILES | Gal4-VP16 FLuc | NPSR antag | RORgamma inh | B2AR arrestin
O=C(Nc1ncc(Cc2ccc(Cl)cc2Cl)s1)c1ccc([N+](=O)[O-])cc1 | 3.5µM* | -25% | 2.2µM* | 0%
O=c1c(-c2cc(F)cc(F)c2)nc2cnc(N3CCNCC3)nc2n1Cc1cccs1 | ? | nt | 2.8µM* | nt
Cc1cccc(NC(=S)NC(=O)c2ccco2)c1C | 11µM* | nt | 3.5µM* | 1%
COc1cc(/C=N/Nc2nc3c(c(=O)n(C)c(=O)n3C)n2Cc2ccccc2)ccc1OC(=O)c1ccco1 | 18µM* | 6% | -23% | -1%
Cc1c(C(=O)N(C)C2CCCCC2)sc2nc3ccc(N)cc3n12 | -3% | nt | 40% | nt
Cc1onc(-c2ccccc2Cl)c1C(=O)Oc1cccc2cccnc12 | ? | -50% | ? | 7%
COc1ccc(NC(=S)N/N=C2\CC(C)(C)Oc3ccc(O)cc32)cc1 | 5.6µM* | -10% | 6.3µM* | 0%
CC1(C)CC(CC(=O)Nc2ccccc2[N+](=O)[O-])C(=O)O1 (stereo not drawn) | -5% | 12% | 7% | -1%
Cc1ccsc1/C=N/n1c(-c2ccccc2)n[nH]c1=S | -9% | -15% | 14% | -1%
CC1(C)O[C@@H]2O[C@H]([C@H](O)CO/N=C3/[C@H]4O[C@@H]4[C@@H](O)[C@H]4[C@H]3CCn3c(=O)n(-c5ccccc5)c(=O)n34)[C@@H](O)[C@@H]2O1 | 3%[10 µM] | nt | 19%[10 µM] | nt
CC1C/C(=N/Nc2nc3ccccc3[nH]2)CC(C)(C)C1 (stereo not drawn) | 8.9µM* | -31% | 3.2µM* | 0%
Cc1ccsc1/C=N/NC(=O)c1cccs1 | 13µM* | 11%[46.1 µM] | 10µM* | 0%
Cc1cc(C(=O)N/N=C/c2cccc(Cl)c2Cl)no1 | 10% | 10%[46.1 µM] | 40% | 0%
COc1cc(CNn2cn[nH]c2=S)cc(Br)c1OCc1ccccc1F | -28% | -37% | 3.2µM* | 0%
O=C(c1ccco1)N1CCN(c2c([N+](=O)[O-])nn(-c3cccc(Cl)c3)[n+]2[O-])CC1 | -3%[10 µM] | 8% | ? | 0%
O=C(NCC(=O)N1CCC(Cc2ccccc2)CC1)c1ccc(Cl)cc1 | 12% | nt | -22% | 0%
COc1ccccc1C(NC(C)=O)c1cc(Cl)c2cccnc2c1O (stereo not drawn) | 2.8µM* | nt | 2.2µM* | 0%
c1ccc(CN=C2NN=C(c3cc4ccccc4o3)CS2)cc1 | 20µM* | -20% | ? | 0%
CN(C)c1ccc(Cl)cc1N | -7% | 9% | -2% | 0%
CCCC[C@H](NC(=O)[C@H](CO)NC(=O)[C@H](Cc1ccc(O)cc1)NC(=O)[C@H](CO)NC(C)=O)C(=O)N[C@@H](CCC(=O)O)C(=O)N[C@@H](Cc1cnc[nH]1)C(=O)N[C@H](Cc1ccccc1)C(=O)N[C@@H](CCCNC(=N)N)C(=O)N[C@@H](Cc1c[nH]c2ccccc12)C(=O)NCC(=O)N[C@@H](CCCCN)C(=O)N1CCC[C@H]1C(=O)N[C@H](C(N)=O)C(C)C | -5% | nt | -15% | nt
C/C(=N\NC(=O)c1cccc(Br)c1)c1ccccn1 | 0.028µM* | nt | 0.1µM* | -1%
CNC[C@H](O)[C@H](O)[C@H](O)[C@H](O)CO | 3%[17 µM] | nt | 1%[16.9 µM] | nt
C/C(=N\NC(N)=S)c1cc(-c2ccccc2)c(-c2ccccc2)s1 | 1.4µM* | nt | 0.45µM* | 6%
CC1CN(C(=S)Nc2ccccc2)CC(C)O1 (stereo not drawn) | -18% | nt | -31% | 0%
Cc1cccc2nc(COc3ccc(-c4ccccc4)cc3)cn12 | 3% | 40% | 13µM* | -1%
SMILES | Gal4-VP16 FLuc | NPSR antag | RORgamma inh | B2AR arrestin
CCOc1ccc(-c2n[nH]c(C)c2Oc2ccccc2OC)c(O)c1 | 2.5µM* | ? | 2.2µM* | 4%
Cc1c(N2C(=O)CSC2=S)c(=O)n(-c2ccccc2)n1C | 1% | 32% | 13µM* | 0%
Cc1nc2ccc(Br)cn2c1C(=O)N/N=C\c1ccc(C(C)C)cc1 | 5µM* | nt | 5.6µM* | 0%
C/C(=N\NC(N)=S)c1ccccc1 | 15% | -39% | 14% | -1%
COc1ccc2nc(N/C(N)=N/S(C)(=O)=O)nc(C)c2c1 | 5% | 35% | -4% | 0%
CC(C)(C)c1cc(CCC(=O)N2CCC2)cc(C(C)(C)C)c1O | -97% | nt | 13µM* | 0%
O=C(c1ccccc1)c1ccc2n1CC[C@H]2C(=O)O | 15%[17 µM] | nt | 10%[2.98 µM] | nt
O=C(O)C1NCCc2ccccc21 (stereo not drawn) | 3% | ? | -25% | -1%
COc1cc(OC)c2c(OC)c(-c3ccc4c(c3)OCO4)c(=O)oc2c1 | ? | nt | 24% | nt
COc1cc(C(=O)Nc2ccc(NC(=O)c3ccccc3)nc2)cc(OC)c1OC | 22% | nt | 0% | 0%
CCn1c(=O)c2sccc2n2c(CCCC(=O)NCc3cccnc3)nnc12 | -1% | nt | -25% | 0%
O=C(N/N=C/C=C\c1ccccc1[N+](=O)[O-])c1cc(-c2ccccc2)nc2ccccc12 | 2.8µM* | -3% | 1.6µM* | -1%
Cc1cc(C)c(Nc2cc(S(=O)(=O)O)c(N)c3c2C(=O)c2ccccc2C3=O)c(C)c1 | ? | 5µM* | -37% | 0%
CCC1=NN(C(=O)c2cccc([N+](=O)[O-])c2)C(O)(c2ccc(C)cc2)C1 (stereo not drawn) | 5.6µM* | nt | 5µM* | 0%
COc1ccc2c(c1)[nH]c1c(N3CCN(Cc4ccc5c(c4)OCO5)CC3)ncnc12 | 10µM* | 13µM* | ? | 0%
FC(F)Sc1ccc(NC(=S)NCc2ccccc2)cc1 | ? | -30% | 11µM* | 0%
COc1ccc([C@@H](C)C(=O)c2ccc(O)cc2O)cc1 | 0% | nt | -4% | nt
Cc1ccc(/C=N/NC(=S)NC(C)C)o1 | 2.8µM* | ? | 1.4µM* | 0%
C/C(=N\NC(=O)c1ccc(OC2CCCC2)cc1)c1ccc(O)cc1 | ? | nt | 14µM* | -1%
COC(=O)C(Cc1ccccc1)NC(=O)c1ccc(C)cc1 (stereo not drawn) | -12% | 12% | 13% | 0%
C/C(=N\NC(=O)C1CCCN(S(=O)(=O)c2ccccc2)C1)c1ccccn1 (stereo not drawn) | 5µM* | -6%[46.1 µM] | 2.8µM* | 0%
O=C(Nc1nnc(SCC(=O)N2CCCc3ccccc32)s1)c1ccccc1 | ? | -2% | 6.3µM* | -1%
COc1ccc(CCNC(=O)c2ccc3nc(N4CCCCC4)sc3c2)cc1OC | ? | nt | 2.2µM* | 0%
Cc1ccc(S(=O)(=O)ON=C2CCN(S(=O)(=O)c3ccccc3)CC2)cc1 | ? | -8%[46.1 µM] | -8% | 1%
CCc1ccc(Cc2cnc(NC(=O)C3=NCCN3)s2)cc1 | ? | -3% | 7.1µM* | 0%
SMILES | Gal4-VP16 FLuc | NPSR antag | RORgamma inh | B2AR arrestin
CCCCN1CCC[C@H]1CNC(=O)c1cc(C#N)c2ccccc2c1OC | -4% | nt | -16% | nt
COc1cc(C(=O)O/N=C(\N)c2ccccn2)cc(OC)c1OC | 26% | 11% | -39% | -1%
O=[N+]([O-])c1ccc(N=Nc2ncc[nH]2)cc1 | 6.3µM* | nt | 7.1µM* | 0%
CC(C)C(NC(=O)c1c(F)cccc1F)C(=O)N1CCN(c2ncccn2)CC1 (stereo not drawn) | nt | nt | nt | 0%
CS(=O)(=O)c1ccc(C(=O)Nc2cc(S(C)(=O)=O)ccc2Cl)cc1 | -2% | -6%[46.1 µM] | -17% | -1%
S=C1NC(c2cccs2)=CC(c2ccc(Br)cc2)N1 (stereo not drawn) | 4µM* | -40% | 3.5µM* | 0%
N#CC1=C(N)SC(N)=C(C#N)C1c1c(Cl)cccc1Cl | ? | 2%[46.1 µM] | 8.9µM* | 1%
